This note sets out measurements from PubChem BioAssay.

One test deals with Albumin (Bos taurus) (UniProt P02769). As to the kind of experiment: bovine serum albumin binders on microarray, profiling panel, artefact control for SMM control protein annotation, biochemical, small-molecule microarray, Alexa647 label, 635/667 nm fluorescence (AID 1118).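 Note: score merges 667 nm emission intensity and signal-to-noise per printed compound spot.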 Conditions: BSA-A647 binding, fluorescence 635 nm, higher = more signal.
Test [1] is described as follows: small-molecule microarray binders of probe aXIP, primary screen, biochemical, NeuroSMM set, 635/667 nm fluorescence (AID 1119).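 Note: probe is the protein aXip251-270 applied at 1 µg/mL to compound-printed slides; binding of probe to printed compounds measured as 667 nm fluorescence plus signal to noise.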 Particulars: higher = more signal, called active from +8 up or from −8 down.
Test [2] in a line: small-molecule binders of probe aNOTCH3, primary screen, biochemical, small-molecule microarray, 635/667 nm fluorescence (AID 1120).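 Note: probe is a biotin-tagged antibody raised against NOTCH3 rather than NOTCH3 protein; score merges spot fluorescence near 667 nm with spot signal to noise.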 Particulars: higher = more signal.
The nature of test [3]: small-molecule binders of probe aNOTCH2, primary screen, biochemical, small-molecule microarray, 635/667 nm fluorescence (AID 1121).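 Note: score merges feature fluorescence read at 667 nm with its signal to noise.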 Conditions: higher = more signal.
Test [4] deals with Carbonic anhydrase 2 (Homo sapiens) (UniProt P00918). In words: CAII small-molecule binders, profiling panel, biochemical, small-molecule microarray, Alexa647-labelled CAII (AID 1122). Conditions: CAII-A647 binding fluorescence, higher = more signal.
Test [5] in a line: COS7 lysate on small-molecule microarray, probe aHis, 635 nm (AID 1123).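 Note: z-score combines 667nm fluorescence intensity with signal-to-noise per printed compound spot.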 Particulars: COS7 cell lysate, fluorescence, higher = more signal.
A short description of test [6]: compound binding in COS7 lysate, probe aLAP1, primary screen, cell lysate, small-molecule microarray (AID 1124).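 Note: lysate comes from COS7 cells expressing LAP1 and is applied at 0.3 µg/mL; score merges spot fluorescence near 667 nm with signal-to-noise over triplicate slides.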 Particulars: probe aLAP1, fluorescence, higher = more signal.
The next test relates to Sam68 (KHDRBS1). As to the kind of experiment: Sam68 small-molecule binders, primary screen, biochemical, small-molecule microarray, 635 nm fluorescence (AID 1125).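 Note: score merges 667 nm channel intensity with signal to noise over triplicate slides.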 Conditions: small-molecule microarray binding, higher = more signal.
For test [7], the system named is Chordin-like protein 2 (CHRDL2). In words: CHRDL2 small-molecule binders, primary screen, biochemical, small-molecule microarray, 635 nm fluorescence (AID 1126).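 Note: printed compound slides probed with Chrdl2 protein at 4 µg/mL for 1 h at 4 C; score merges 667 nm emission intensity with signal to noise over three replicate slides.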 Particulars: small-molecule microarray binding, fluorescence 635 nm; higher = more signal.
For test [8], the target named is Concanavalin-A (Canavalia ensiformis) (UniProt P02866). In words: ConA small-molecule binders, primary screen, artefact control for SMM control protein annotation, biochemical, small-molecule microarray, Alexa647 label, 635 nm (AID 1127).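 Note: z combines 667 nm emission intensity with signal-to-noise across three replicate slides.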 Particulars: ConA-A647 binding fluorescence, higher = more signal.
Test [9] is described as follows: anti-His antibody binders, primary screen, artefact control for SMM control protein annotation, biochemical, small-molecule microarray, 635 nm fluorescence (AID 1128).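 Note: score merges feature fluorescence with signal-to-noise for each printed compound spot.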 Particulars: anti-His Alexa647 antibody binding, higher = more signal.
The test system of test [10] is Human papillomavirus type 1a E7 protein (residues 1-88). As to the kind of experiment: HPV1a E7 small-molecule binders, primary screen, biochemical, small-molecule microarray, residues 1-88, 635 nm (AID 1129). Particulars: small-molecule microarray binding, fluorescence 635 nm; higher = more signal.
The target of test [11] is Focal adhesion kinase 1 (Homo sapiens) (UniProt Q05397). In words: small-molecule microarray binders of FAK, primary screen, biochemical, 635/667 nm fluorescence, BSA, DTT (AID 1130).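 Note: composite of spot emission at 667 nm and signal to noise over triplicate slides.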 Particulars: PTK2 binding, 635 nm fluorescence, higher = more signal.
Test [12] deals with Fibrinogen (Alexa647-labelled). As to the kind of experiment: fibrinogen binders on compound microarrays, profiling panel, artefact control for SMM control-protein annotation, biochemical, small-molecule microarray, 635/667 nm fluorescence (AID 1131).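 Note: z-score merges 667 nm fluorescence with per-spot signal-to-noise over triplicate slides.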 Conditions: fibrinogen-A647 binding fluorescence, higher = more signal.
In test [13] the target is Follistatin (Homo sapiens) (UniProt P19883). In words: follistatin binders on small-molecule microarrays, primary screen, biochemical, small-molecule microarray, 635/667 nm fluorescence (AID 1132). Particulars: FST binding, 635 nm fluorescence, higher = more signal.
In test [14] the target is Fibroblast growth factor 2 (Homo sapiens) (UniProt P09038). In words: FGF2 binders on small-molecule microarrays, primary screen, biochemical, small-molecule microarray, 635/667 nm fluorescence (AID 1133). Conditions: small-molecule microarray binding, FGF2, fluorescence 635/667; higher = more signal.
The nature of test [15]: mitochondrial membrane potential change in A549 cells, profiling panel, cell-based, JC-1 fluorescence, basal, 24 h, 100 nL (AID 1138).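 Note: A549 lung adenocarcinoma cells under basal conditions with no added stimulus; test concentration not given here.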 Particulars: higher = more signal.
The test system of the next test is Lefty1. In words: Lefty1 binders on small-molecule microarrays, primary screen, biochemical, small-molecule microarray, 635/667 nm fluorescence (AID 1139). Particulars: small-molecule microarray binding, fluorescence 635/667; higher = more signal.
Test [16] deals with wheat germ agglutinin (Triticum aestivum), Alexa647-labelled. As to the kind of experiment: wheat germ agglutinin binders on compound microarrays, profiling panel, artefact control for SMM control-protein annotation, biochemical, small-molecule microarray, 635/667 nm fluorescence (AID 1140).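 Note: score merges 667 nm feature emission with signal to noise over triplicate slides.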 Particulars: WGA-A647 binding, 635 nm fluorescence, higher = more signal.
Test [17] addresses Luciferin 4-monooxygenase (Photinus pyralis) (UniProt P08659). As to the kind of experiment: firefly luciferase enzyme inhibitors, primary screen, biochemical, luminescence, purified enzyme, 2006 set (AID 1141).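 Note: cell-free assay with purified firefly luciferase at 100 ng per well in PBS; test concentration not given here.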 Particulars: SteadyGlo luminescence, 30 min, higher = more signal, called active from +8 up or from −8 down.

Structures are written as SMILES. Activity calls are given as the source filed them.

Chain of Albumin (Bos taurus) (P02769 whole entry, looked up): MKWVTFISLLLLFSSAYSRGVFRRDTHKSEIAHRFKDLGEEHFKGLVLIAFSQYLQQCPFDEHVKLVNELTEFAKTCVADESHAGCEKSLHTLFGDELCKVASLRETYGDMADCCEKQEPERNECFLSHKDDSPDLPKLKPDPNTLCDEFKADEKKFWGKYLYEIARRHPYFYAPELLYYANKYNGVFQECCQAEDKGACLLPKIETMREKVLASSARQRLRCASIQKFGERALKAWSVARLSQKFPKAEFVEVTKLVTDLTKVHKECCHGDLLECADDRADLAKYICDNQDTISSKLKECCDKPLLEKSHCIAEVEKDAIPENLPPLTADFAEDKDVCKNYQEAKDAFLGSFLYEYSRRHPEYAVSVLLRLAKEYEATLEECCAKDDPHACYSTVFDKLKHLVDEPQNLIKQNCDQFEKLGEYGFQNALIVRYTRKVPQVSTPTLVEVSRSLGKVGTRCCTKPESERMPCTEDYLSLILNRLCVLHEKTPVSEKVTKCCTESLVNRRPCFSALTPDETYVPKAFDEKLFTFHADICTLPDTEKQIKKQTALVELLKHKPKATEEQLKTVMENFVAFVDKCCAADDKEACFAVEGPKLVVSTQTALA
Chain of Luciferin 4-monooxygenase (Photinus pyralis) (P08659 whole entry, looked up): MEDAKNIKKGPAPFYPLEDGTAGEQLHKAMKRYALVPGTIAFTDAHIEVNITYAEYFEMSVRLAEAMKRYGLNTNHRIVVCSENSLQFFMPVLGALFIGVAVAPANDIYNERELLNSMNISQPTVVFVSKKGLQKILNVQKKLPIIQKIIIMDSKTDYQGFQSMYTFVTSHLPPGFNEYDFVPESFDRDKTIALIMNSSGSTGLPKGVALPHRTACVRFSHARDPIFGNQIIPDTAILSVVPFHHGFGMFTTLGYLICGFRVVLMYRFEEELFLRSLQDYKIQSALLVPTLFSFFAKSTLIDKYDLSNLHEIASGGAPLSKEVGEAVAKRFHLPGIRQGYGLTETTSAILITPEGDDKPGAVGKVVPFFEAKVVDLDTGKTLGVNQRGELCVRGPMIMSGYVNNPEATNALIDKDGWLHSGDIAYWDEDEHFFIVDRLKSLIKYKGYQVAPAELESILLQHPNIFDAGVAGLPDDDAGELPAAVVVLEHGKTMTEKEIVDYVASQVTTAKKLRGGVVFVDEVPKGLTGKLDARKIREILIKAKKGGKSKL
Chain of Follistatin (Homo sapiens) (P19883 whole entry, looked up): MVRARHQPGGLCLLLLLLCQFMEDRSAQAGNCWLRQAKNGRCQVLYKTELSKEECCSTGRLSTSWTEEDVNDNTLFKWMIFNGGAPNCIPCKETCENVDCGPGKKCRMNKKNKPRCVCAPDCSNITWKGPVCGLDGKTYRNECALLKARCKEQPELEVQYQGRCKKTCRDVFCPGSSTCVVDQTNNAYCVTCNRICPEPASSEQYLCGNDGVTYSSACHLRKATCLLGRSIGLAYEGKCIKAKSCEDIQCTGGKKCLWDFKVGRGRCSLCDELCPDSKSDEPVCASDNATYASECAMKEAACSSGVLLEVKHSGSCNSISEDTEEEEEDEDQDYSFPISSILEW
Chain of Concanavalin-A (Canavalia ensiformis) (P02866 whole entry, looked up): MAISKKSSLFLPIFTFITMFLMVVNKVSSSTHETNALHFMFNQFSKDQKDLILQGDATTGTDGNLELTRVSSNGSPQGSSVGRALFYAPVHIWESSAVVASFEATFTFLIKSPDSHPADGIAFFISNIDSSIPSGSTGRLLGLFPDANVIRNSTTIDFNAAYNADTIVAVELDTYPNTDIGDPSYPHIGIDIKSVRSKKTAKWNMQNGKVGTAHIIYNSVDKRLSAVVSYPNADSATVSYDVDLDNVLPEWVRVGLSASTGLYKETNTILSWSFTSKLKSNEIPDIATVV
Chain of Fibroblast growth factor 2 (Homo sapiens) (P09038 whole entry, looked up): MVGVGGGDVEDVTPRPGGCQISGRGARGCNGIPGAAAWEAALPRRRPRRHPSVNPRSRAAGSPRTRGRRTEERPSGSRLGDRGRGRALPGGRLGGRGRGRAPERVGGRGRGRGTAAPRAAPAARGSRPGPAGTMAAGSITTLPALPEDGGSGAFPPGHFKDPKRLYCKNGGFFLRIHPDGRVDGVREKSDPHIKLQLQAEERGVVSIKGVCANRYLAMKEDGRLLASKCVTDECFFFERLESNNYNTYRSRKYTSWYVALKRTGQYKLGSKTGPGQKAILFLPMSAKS
Chain of Focal adhesion kinase 1 (Homo sapiens) (Q05397 whole entry, looked up): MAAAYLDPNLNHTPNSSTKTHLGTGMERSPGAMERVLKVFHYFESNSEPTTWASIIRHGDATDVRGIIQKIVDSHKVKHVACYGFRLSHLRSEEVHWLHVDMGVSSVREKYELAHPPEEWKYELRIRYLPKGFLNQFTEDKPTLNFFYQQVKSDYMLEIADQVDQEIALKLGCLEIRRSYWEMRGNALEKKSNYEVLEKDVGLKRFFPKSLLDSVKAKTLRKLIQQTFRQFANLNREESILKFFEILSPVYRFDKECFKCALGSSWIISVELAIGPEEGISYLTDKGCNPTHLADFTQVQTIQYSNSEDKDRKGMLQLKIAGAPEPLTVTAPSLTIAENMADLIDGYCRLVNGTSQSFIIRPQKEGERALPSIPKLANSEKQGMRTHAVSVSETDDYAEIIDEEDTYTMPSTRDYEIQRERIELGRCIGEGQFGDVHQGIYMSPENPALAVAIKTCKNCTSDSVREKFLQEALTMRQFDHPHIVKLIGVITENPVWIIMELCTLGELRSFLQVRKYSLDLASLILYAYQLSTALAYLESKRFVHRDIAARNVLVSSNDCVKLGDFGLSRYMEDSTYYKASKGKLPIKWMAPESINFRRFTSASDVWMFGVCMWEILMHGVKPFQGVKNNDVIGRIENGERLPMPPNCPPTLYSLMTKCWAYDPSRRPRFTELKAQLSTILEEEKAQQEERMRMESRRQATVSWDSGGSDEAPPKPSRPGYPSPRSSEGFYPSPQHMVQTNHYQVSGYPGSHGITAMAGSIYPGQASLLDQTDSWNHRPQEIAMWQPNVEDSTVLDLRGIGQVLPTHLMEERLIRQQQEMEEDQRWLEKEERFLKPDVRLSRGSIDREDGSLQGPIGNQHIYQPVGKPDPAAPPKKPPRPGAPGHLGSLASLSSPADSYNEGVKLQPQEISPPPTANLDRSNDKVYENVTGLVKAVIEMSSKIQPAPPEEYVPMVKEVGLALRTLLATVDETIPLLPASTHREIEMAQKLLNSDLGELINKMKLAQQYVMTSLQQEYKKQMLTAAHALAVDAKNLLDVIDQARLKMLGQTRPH

Regarding `O=C1C=C[C@@H](O)[C@@H]2[C@@H]3C(=O)N(Cc4ccccc4)C(=O)[C@@H]3CC[C@@H]12`, the composite z-score was 0.22 in the test with Albumin (Bos taurus); 0.21 in test [2]; -0.132 in [3]; -0.0331 in [4]; 0.556 in [5]; -0.139 in test [6]. Moreover, the composite z-score was 0.0888 with Sam68 (KHDRBS1); 0.482 in [7]; 0.619 in test [8]; 0.0502 in test [9]; 0.673 in test [10]; 0.168 in test [11]. Besides, the composite z-score in [12] is 0.394; in test [13], 0.415; in test [14] it was 0.484; in the test with Lefty1, 0.314; in test [16] it was 0.228. Also, the composite Z-score in test [1] was -0.5 (inactive). Further, the z-score in test [15] is 0.831; in [17] it was -0.505 (inactive).

For `CCOC(=O)CCN1C(=O)[C@H]2[C@H]3[C@H](O)[C@H](O)CC(=NO[C@@H]4O[C@H](CO)[C@@H](O)[C@H](O)[C@H]4O)[C@H]3CC[C@H]2C1=O`, the composite z-score is 0.0221 with Albumin (Bos taurus); -0.15 in test [2]; -0.113 in [3]; 0.197 in [4]; 0.174 in [5]; -0.0363 in [6]. In addition, the composite z-score amounted to 0.201 with Sam68 (KHDRBS1); 0.52 in test [7]; 0.487 in [8]; 0.919 in [9]; 0.544 in test [10]; 0.068 in test [11]. In addition, the composite z-score in test [12] is 0.551; in [13], 0.0489; in [14] it was 0.599; in the test with Lefty1, 0.49; in test [16] it was -0.104. In addition, the composite Z-score in test [1] was -0.048 (inactive). The z-score in test [15] is -0.658; in [17], 0.493 (inactive).

As to `CC1(C)O[C@H]2O[C@H]([C@H](O)CON=C3[C@H]4CCn5c(=O)n(-c6ccccc6)c(=O)n5[C@H]4[C@H](O)[C@@H]4O[C@H]34)[C@H](O)[C@H]2O1`, the composite z-score was 0.661 in the test with Albumin (Bos taurus); -0.342 in test [2]; -0.105 in test [3]; -0.195 in test [4]; -0.337 in test [5]; -0.0336 in test [6]. Besides, the composite z-score in the test on Sam68 (KHDRBS1) was -0.773; in test [7], 0.19; in test [8] it was 0.444; in test [9] it was 0.455; in test [10], -0.282; in [11] it was -0.282. Besides, the composite z-score in [12] worked out at 0.0946; in test [13], 0.154; in [14] it was 0.947; in the test with Lefty1 it was 0.222; in test [16], 0.0136. The composite Z-score in test [1] was -0.171 (inactive). The z-score was -0.994 in [15] and 0.0158 (inactive) in test [17].

Turning to `C=CCOCC1CN2[C@@H](CC[C@@H](C)[C@@H]2c2ccc(Br)cc2)C(=O)O1` (stereo not given in full), the composite z-score with Albumin (Bos taurus) was -0.509; in test [2] it was -0.0932; in test [3], -0.189; in [4] it was -0.401; in test [5], -0.329; in test [6], 0.975. Also, the composite z-score with Sam68 (KHDRBS1) was -0.85; in [7], 0.562; in [8], -0.172; in test [9] it was 0.24; in test [10] it was -0.695; in test [11], -0.262. The composite z-score is -0.5 in test [12]; 0.119 in test [13]; 0.166 in test [14]; 0.262 with Lefty1; -0.16 in [16]. The composite Z-score in test [1] is 0.419 (inactive). Besides, the z-score in test [15] was 1.88; in [17] it was -0.764 (inactive).

For the molecule `COC(=O)CC=C[C@@H](C)[C@@H](C=NOC(C)CN1CCCCc2nc(C)c(C)cc21)OC` (stereo not given in full), the composite z-score was 0.276 with Albumin (Bos taurus); 0.227 in test [2]; -0.0439 in [3]; 0.301 in test [4]; 0.043 in [5]; -0.0856 in test [6]. In addition, the composite z-score in the test on Sam68 (KHDRBS1) was found to be 1.28; in test [7] it was 1.29; in test [8], 0.235; in test [9], 1.4; in test [10], 0.981; in [11] it was 0.847. Further, the composite z-score in test [12] worked out at 0; in test [13], 1.14; in [14] it was 0.368; in the test on Lefty1 it was 1.24; in [16], 0.259. In addition, the composite Z-score in test [1] was -0.472 (inactive). Further, the z-score is 0.855 in test [15] and -0.183 (inactive) in test [17].
